Experimental findings from PubChem BioAssay AID1508600 (Functional Genomics Laboratory (NCATS/FGL), 2020) are described below.

Screen size: about 53,000 sequences; about 3,700 (7%) were called active.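 Rule for the calls: active = gene knockdowns whose robust z-score for IL-1 alpha signal is at least 2 or at most -2, so actives lie on both sides; inactive = the rest.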 Many of the other results were omitted from the sample, so actives are more common in it than they were.

This test is described as follows: Components of the Cytosolic LPS Sensing Pathway: Gene Identification via Genome-wide siRNA Screen.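 Note: robust z of the log signal after scaling to non-targeting control siRNA wells of the plate.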 Particulars: RAW264.7 macrophages, IL-1a HTRF, actives lie on both sides, screened at 100 nM (by protocol), cells primed 5 h with Pam3CSK4 first. Summed up: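 Mouse macrophage line RAW264.7 is transfected with siRNA (100 nM final), grown 48h, primed with TLR ligand Pam3CSK4 5 h and given intracellular LipidA 24 h. IL-1a in supernatant is read by HTRF and viability by luminescence.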
Take GCAAAGUUCACCUAAUUGGTT against Lipc: the z-score is -1.03 (inactive). Regarding GGCAUUAAAGACCUGUUAATT against Kpnb1, the z-score is -0.887 (inactive). In the case of GCCUUGUCUUCCUUCAGUGTT against Sprr2a1 it was -0.172 (inactive); in that of CCCAGUUGCUGUUCUUGACTT against Defb40, 0.553 (inactive); in that of GGUGAUGACGAAGGAAUCCTT against Zfpm2, -1.51 (inactive).

CCGAAGACUAGCUAAUUUUTT against Sult1c1: the z-score was 1.17 (inactive).

GGUAAUUGAGCUGAGUUCUTT against Rad54l2: the z-score was 0.479 (inactive). Consider CCCUUUAAUACAUACAGUUTT against Mesp2, for which the z-score was 1.14 (inactive). On to GCAAACUCAAGGCAUACAUTT against A930017M01Rik, for which the z-score is 4.27 (active). With GCUACAUGAUUCAGCGGAATT against Itga3, the z-score was -1.23 (inactive). Consider GGUCACCCUCAAGUACCCUTT against Thop1, for which the z-score was -0.188 (inactive). Turning to GGCCAAGCAUGUUUUGUCATT against Cep72, the z-score is -0.639 (inactive).

As to CGAAUACCUGAAGUGCAAATT against Art3, the z-score was 0.454 (inactive). In the case of GCCUUAAGUGUUCAUGUAATT against Vhl, the z-score is -0.872 (inactive). For CGGAUUUCAUGGCUCAAGATT against Gfm2, the z-score is -0.123 (inactive). For the sequence GGAACAAAGACAUUGCUUUTT against Sf3a3, the z-score is -2.77 (active). As to GCUGUUUGACUACAUAAUCTT against Melk, the z-score was 0.275 (inactive).

Consider GGAAAACCAGCACAAUUUATT against Cadm1, for which the z-score is 2.49 (active). Regarding CGGGAAUCCUAUCUAUCAATT against Smox, the z-score is 0.762 (inactive). On to GCUGUGUCACUACUUCGAUTT against Rpp40, for which the z-score was 1.32 (inactive). In the case of GGCUAAAUGCCGAUGUACUTT against Gapvd1 it was 2.08 (active). With GGGCACCACAGAAAGGAAUTT against Olfr376 the figure was -0.525 (inactive).

Consider GGCAUAUGCACUUUAUUUCTT against Cep97, for which the z-score is -0.339 (inactive). In the case of UAGUCAUUGGGAUUCCUUCTT against Olfr112 it was 2.98 (active); in that of GGAAAAGCUGGAGGAAGACTT against Tef, 0.525 (inactive). With GCUUAUAGUUCAGUUUUUGTT against Ints8, the z-score is 0.835 (inactive).

As to GGAUCUGGAAUCACUGUUUTT against Lmnb2, the z-score was -0.451 (inactive).

With GGUUUCUAUAAAUCUCCCUTT against Eif4b, the z-score was 0.895 (inactive). For GGUCAGCAUUUGCUAUGAATT against Tmsb15l, the z-score is -2.02 (active). In the case of GGCUCAAAGUUUUCAGAGATT against Kctd14 it was -0.0155 (inactive).

Take GCCUCUGUUCCAUCUUGGATT against F830104G03Rik: the z-score was 1.61 (inactive).

For the sequence GGAUCUCGAGUCUCAUCUCTT against Ccdc166, the z-score was 0.851 (inactive). Regarding GGAGAAGAUAGAAGCUGAGTT against Rad23a, the z-score was -1.66 (inactive).

With GCAGUUCUCCUAUUUCAUCTT against Cdc45, the z-score was 2.03 (active). With CCCUGGGUGUACAAGUCCUTT against Slc25a41 the figure was -0.084 (inactive); with “GCCAAAUGGUGUCAAUAUUTT against Rab33a”, 0.277 (inactive).

For the sequence GCUCAUUCCAGGUAUCUGATT against Fcna, the z-score was -1.19 (inactive).

As for GGAACAAGAGAAUGAUGAATT against Col5a2, the z-score was 0.343 (inactive).

Turning to CCUUAUUUGUCCAUAAAAGTT against Pkdrej, the z-score is 2.43 (active). As for GGAGAAAGACAACUUCCUATT against Clec7a, the z-score is 0.239 (inactive). With GGUCAAGUGCGAGAAACUCTT against Mafb the figure was -0.016 (inactive); with GCCACAAGAUACCAUCAGATT against Bex1, -1.66 (inactive). On to GGAAGUGGAAAAACUGGUGTT against Ddx1, for which the z-score was -1.21 (inactive).

For GCUGAGAGGUAAAGACACATT against Cntd1, the z-score was 0.116 (inactive). With GCGUAAUUCCAGCAGAUGUTT against Mepe, the z-score is 1.74 (inactive). With GCUCUCACACCCUUAUGUATT against Nptn the figure was -1.45 (inactive). On to GGAGUGAAGGGUCAUCCAGTT against Col9a2, for which the z-score was 5.07 (active). As to GCUUGGGUAAUAGAAAUCATT against Btnl1, the z-score is 0.6 (inactive). For GGAAGAGAAAGCAAAGUCATT against Ddx19a, the z-score was -0.43 (inactive).

For GGAAAUAAAGUGAGUUUUGTT against Etaa1, the z-score is 4.95 (active). On to GGCAAGGAAUCAAUGUCUCTT against Fscn2, for which the z-score is -0.229 (inactive). With GGUCACUCAAAGAAUUAUGTT against Srr the figure was -1.05 (inactive). With GGAAGUAGAGAUCUCCUUATT against Btn1a1 the figure was 0.96 (inactive); with GGUUCACGGGUUCUAAGAUTT against Eif1b, 2.35 (active); with GGAAACCUUUUACCUUUAATT against Padi1, -0.874 (inactive). As to GUCCUGGAAGAAAUGAGAATT against Ifna4, the z-score was 0.781 (inactive). Regarding GCAAUCGAGCUGAAACUAGTT against Hat1, the z-score was 0.721 (inactive).

For the sequence GGAUGCUUUACCAAAUGAATT against Slc44a3, the z-score is 0.147 (inactive). As to GGAAGAGGUUCAGAACAGATT against Spaca1, the z-score was 1.19 (inactive). In the case of CCUCAUCCAACAUACCUAUTT against Olfr665 it was -0.665 (inactive).

In the case of GGUUCUUUUAUGGAUGACATT against Prkaa2, the z-score was -0.964 (inactive).

Regarding GGUCGACAUUGAAGCUAUUTT against Ralyl, the z-score was -0.517 (inactive). As to GGAUGAGGACAAGUGCUCUTT against Agpat4, the z-score is -3.47 (active).

GGUUCACAUCCUCCUCAGATT against Twist2: the z-score was 1.08 (inactive). On to GGGCAAACGGAGGAAUGAATT against Slc35g3, for which the z-score is 2.47 (active). On to GGUCAAAGAACAAAAAGAATT against Muc13, for which the z-score is -0.176 (inactive). “GGAGGAUGCAAUUUUUAACTT against Sult1e1”: the z-score is 0.771 (inactive). Consider CCCUCAAAGACCUGUACAUTT against Gm266, for which the z-score was 2.78 (active). Take GGUAGGAAACCUCUCAGAGTT against Kcnc1: the z-score is 0.85 (inactive).

On to GCCCGACCUGUUGAGAAGATT against Znhit3, for which the z-score is 1.43 (inactive). In the case of “GGUGCUAGGAAUGAACGGGTT against Ripply1” it was 0.478 (inactive); in that of GGGAGGUUACUAUGGAGACTT against Mia, 1.68 (inactive); in that of GGAACUGCCUGAAAAAAUGTT against Dcn, -2.76 (active).

In the case of GGUAGGAAUUUGGAAAACUTT against H2-T24, the z-score was 1.5 (inactive). Turning to GGAAAACCAGCUAAUUAUCTT against Ptger3, the z-score was -0.23 (inactive).

In the case of GGCAAGUUGACCGUGUUUUTT against Dtnb, the z-score is -0.307 (inactive). Consider GGUCGAUUGAUAUACAAAATT against Gdf6, for which the z-score was 0.834 (inactive). Take GGCCAGAAAAUUAAGGAGCTT against Faap100: the z-score is 1.15 (inactive).

GGAGAUUGGCAUAGAGAAGTT against Myo5b: the z-score is 0.437 (inactive). Take GCGAAGUUACUACAGACGUTT against Slc39a1: the z-score is -0.124 (inactive). Take GGAGAAAAAUCCUACCGACTT against Zmym5: the z-score was 0.56 (inactive). As to GCGGGAGUACUACGUCAAUTT against Reps2, the z-score was -2.07 (active). As to GGAAGUCAAGAUCUCACCUTT against Lrrc25, the z-score is -0.864 (inactive).

As for GCGACUGUGGUGGUUACAUTT against Bcas2, the z-score was 0.444 (inactive). GCAGCUUUAGGUCCAUUCGTT against Pkd2l2: the z-score is -0.696 (inactive).

For the sequence CCCAAUAACAUCUUAAGAUTT against Lyn, the z-score is -0.254 (inactive). CCGCCGAUCUACUAGUGGUTT against Slc6a2: the z-score is 0.46 (inactive). With GCCACAUCGUAGACAAGUATT against Zfp41 the figure was -2.71 (active).

In the case of GGGUUAUGGUAGAUUAUCUTT against Tor4a, the z-score is -0.376 (inactive). Consider GGAGGUAGAAAAGACAAAATT against Jrk, for which the z-score is 1.96 (inactive). Consider GGCGGUCAAGGGAAAAACATT against Tcf7, for which the z-score is 2.19 (active).

On to GGGCUGGGUCUUCAUAAUUTT against 6330549D23Rik, for which the z-score is 1.14 (inactive). Consider GCCAUUGCUAGUAAUUCUUTT against Vkorc1l1, for which the z-score is 0.444 (inactive).

Take GGAGGAAGAGGAGAAUCUATT against Supt6: the z-score was -2.57 (active). Take GCACAAUGACGCACUUACCTT against Pik3r2: the z-score is 0.693 (inactive). For GGAGGAGUUUCGCUACGGATT against Sars2, the z-score was -0.00587 (inactive).

As to GCCUAUUUGACGUGCAGAGTT against Crocc, the z-score is -0.0336 (inactive).

Turning to GGUUAUAAACCAGAAGAGUTT against Mill2, the z-score was 0.807 (inactive). As to GGCUUAUGACGAAUUAGUCTT against Ubn2, the z-score was 0.274 (inactive). Regarding CCCUAACUACUUCAUGAAUTT against Paip1, the z-score was -2.11 (active). Turning to GCUUUACUCCCUAAAUUCATT against Dmrt3, the z-score was 0.755 (inactive). As to GCCCAAAAGUAUAAACCAGTT against Peg12, the z-score is 0.318 (inactive). GGUGGAAUGAUAGUGUUCATT against Neurl1b: the z-score is 1.67 (inactive). With GCCCACGUAUUUGUCUGCUTT against Sprn, the z-score was -2.58 (active). In the case of GGGCCAGACUCCAUACUAUTT against Arid1a it was 3.71 (active). In the case of GCUAAACCCAAAAACACAATT against Sim2 it was 1.04 (inactive); in that of GGCAUGAGCGAGUUAAACCTT against Usp53, 1.65 (inactive).
